Laboratory results from PubChem BioAssay (NCATS).
Results filed as inconclusive are left out. Calls follow the shape of the dose curve; as a rule, active = well fitted curve in the direction sought with a large enough effect; inconclusive = small, poorly fitted or top-dose-only effect, or another doubt; inactive = no such curve, though single readings can be large; an effect the other way counts as inactive or inconclusive.

How the values were obtained:
[1] = target: Rap guanine nucleotide exchange factor 4 (Homo sapiens) (UniProt Q8WZA2); assay: Confirmatory qHTS for agonist of cAMP-regulated guanine nucleotide exchange factor 4 (EPAC2) (AID 1645884);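 also: nucleotide exchange releases bodipy-GDP from Rap1 and this lowers its fluorescence; % is scaled to controls: 0 for no effect and ±100 for the full control effect; nearly all actives have a fitted effect of over 65% in size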
Sequence of Rap guanine nucleotide exchange factor 4 (Homo sapiens) (Q8WZA2 whole entry, looked up): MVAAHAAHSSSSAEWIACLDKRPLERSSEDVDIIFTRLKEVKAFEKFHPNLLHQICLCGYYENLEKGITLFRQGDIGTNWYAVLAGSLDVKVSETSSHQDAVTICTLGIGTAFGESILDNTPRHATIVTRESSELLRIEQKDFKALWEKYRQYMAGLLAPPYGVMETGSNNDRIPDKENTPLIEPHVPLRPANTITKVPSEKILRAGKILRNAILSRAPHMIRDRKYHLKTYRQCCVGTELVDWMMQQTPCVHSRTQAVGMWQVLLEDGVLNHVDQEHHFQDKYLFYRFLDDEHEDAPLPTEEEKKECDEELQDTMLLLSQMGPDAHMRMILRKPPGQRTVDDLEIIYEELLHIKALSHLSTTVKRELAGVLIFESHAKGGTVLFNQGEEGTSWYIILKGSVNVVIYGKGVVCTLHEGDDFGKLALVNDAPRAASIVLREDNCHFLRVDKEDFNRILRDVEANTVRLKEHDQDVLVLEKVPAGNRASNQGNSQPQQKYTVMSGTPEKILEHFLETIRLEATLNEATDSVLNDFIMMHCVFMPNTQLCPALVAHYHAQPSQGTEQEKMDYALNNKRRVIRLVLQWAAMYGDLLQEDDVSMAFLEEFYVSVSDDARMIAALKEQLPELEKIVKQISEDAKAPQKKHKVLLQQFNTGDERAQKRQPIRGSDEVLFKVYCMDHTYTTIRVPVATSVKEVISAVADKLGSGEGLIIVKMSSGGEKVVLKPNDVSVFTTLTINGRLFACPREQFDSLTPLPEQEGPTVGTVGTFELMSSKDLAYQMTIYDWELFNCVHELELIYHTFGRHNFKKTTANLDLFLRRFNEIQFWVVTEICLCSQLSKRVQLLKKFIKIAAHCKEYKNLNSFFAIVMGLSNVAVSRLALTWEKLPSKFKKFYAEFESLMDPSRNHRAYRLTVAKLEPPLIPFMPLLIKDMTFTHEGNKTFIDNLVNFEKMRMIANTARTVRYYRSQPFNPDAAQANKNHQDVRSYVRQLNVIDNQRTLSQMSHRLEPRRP

[2] = target: Rap guanine nucleotide exchange factor 4 (Homo sapiens) (UniProt Q8WZA2); assay: Confirmatory qHTS for antagonist of cAMP-regulated guanine nucleotide exchange factor 4 (EPAC2) (AID 1645885); also: % is scaled to controls: 0 for no effect and ±100 for the full control effect; nearly all actives have a fitted effect of over 25% in size
[3] = target: Rap guanine nucleotide exchange factor 3 (Homo sapiens) (UniProt O95398); assay: Counterscreen qHTS for antagonist of cAMP-regulated guanine nucleotide exchange factor 3 (EPAC1) (AID 1645888);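 also: fluorescence loss as bound BODIPY-GDP is released from Rap1B; % of control where 0% means no effect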
Sequence of Rap guanine nucleotide exchange factor 3 (Homo sapiens) (O95398 whole entry, looked up): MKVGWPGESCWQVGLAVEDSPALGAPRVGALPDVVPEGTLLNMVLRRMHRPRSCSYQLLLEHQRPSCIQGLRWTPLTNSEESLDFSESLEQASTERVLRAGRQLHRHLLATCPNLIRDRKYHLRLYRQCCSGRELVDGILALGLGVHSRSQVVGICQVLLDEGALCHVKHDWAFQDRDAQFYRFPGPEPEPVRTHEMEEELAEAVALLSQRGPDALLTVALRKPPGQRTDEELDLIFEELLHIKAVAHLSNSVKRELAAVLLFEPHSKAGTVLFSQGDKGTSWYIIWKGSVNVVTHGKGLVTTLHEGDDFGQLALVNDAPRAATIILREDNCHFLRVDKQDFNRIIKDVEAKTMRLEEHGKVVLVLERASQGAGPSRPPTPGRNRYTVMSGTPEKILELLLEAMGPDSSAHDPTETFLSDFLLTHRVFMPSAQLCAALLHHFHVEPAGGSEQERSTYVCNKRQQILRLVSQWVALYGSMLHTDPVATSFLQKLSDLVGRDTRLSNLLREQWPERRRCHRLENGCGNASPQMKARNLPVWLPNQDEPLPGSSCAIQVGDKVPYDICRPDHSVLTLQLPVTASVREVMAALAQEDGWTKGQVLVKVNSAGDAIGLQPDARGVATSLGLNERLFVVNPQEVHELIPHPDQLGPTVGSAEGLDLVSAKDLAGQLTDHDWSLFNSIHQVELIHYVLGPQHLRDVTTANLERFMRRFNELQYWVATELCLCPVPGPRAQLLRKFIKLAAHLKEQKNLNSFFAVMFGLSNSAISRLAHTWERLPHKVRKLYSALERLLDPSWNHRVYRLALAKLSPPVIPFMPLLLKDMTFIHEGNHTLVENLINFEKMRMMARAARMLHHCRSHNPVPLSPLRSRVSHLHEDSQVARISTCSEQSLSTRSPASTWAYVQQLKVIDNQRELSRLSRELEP
Method in brief: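 Rap1B–BODIPY-GDP (250 nM) with 50 uM GDP; compounds pin-transferred to 9.74 nM–152 uM final (activator) or from 7.32 nM upwards (inhibitor). Fluorescence Ex/Em 480/540 nm read at 5 and 30 min, then after adding cAMP or buffer, at room temperature.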

Nc1c(Br)cc2c3c(cccc13)-c1ccccc1-2
inactive: activation [1] 8.9% [at 17.1 µM, percent relative to cAMP agonist control] | activity change, negative = inhibition [2] 2.51% [at 12.7 µM] | activity change, negative = inhibition [3] 16.7% [at 30.8 µM]
